# System: HepG2
# Test: GSK_TCMDC: Percent inhibition of human HepG2 cell line. Test compounds present at 10uM.
# Assay type: functional
row,Compound,Inhibition [%]
1,Cc1cccc(C)c1CNc1ccnc2ccccc12.Cl,59
2,CC(C)CC(NC(=O)c1cc2ccccc2s1)C(=O)N1CCCCCC1c1ccc(C(C)(C)C)cc1 (centres undefined),23
3,CS(=O)(=O)N(CC(O)Cn1c2ccc(Cl)cc2c2cc(Cl)ccc21)c1ccccc1 (centres undefined),2
4,CN1CCN(CC(=O)Nc2cccc(-c3ccc(-c4nc5cc(F)ccc5[nH]4)s3)c2)CC1,71

# Source: ChEMBL document CHEMBL1157539, “Thousands of chemical starting points for antimalarial lead identification” (Nature, 2010)
